Activity calls are given as the source filed them.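 How the source made its calls: active means response relative to DMSO over 150%; inconclusive means yeast strain with under 70 recorded events; inactive means the rest.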
Test: yeast AGP1-GFP fluorescence change, single-dose confirmation – cell-based, flow cytometry, S. cerevisiae, cherry pick set 3 (AID 504334);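 further: median GFP fluorescence per well by flow cytometry over the all cells gate; ratio of sample to mean DMSO control signal so DMSO = 100% not 0%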
Conditions: S. cerevisiae AGP1-GFP strain, 3 h, at 10 µM, active compounds read high

Percent response vs DMSO, inactive:
Nc1nc(NCCOCCO)nc(Nc2cccc(F)c2)c1[N+](=O)[O-] 98.1%
Cc1ccc2nc(-c3ccc(NC(=O)c4cccnc4)cc3)oc2c1 93.8%
Nc1[nH]c(=O)nc(Nc2ccccc2)c1N=O 101%
COCCCNc1nc(N)c([N+](=O)[O-])c(Nc2cc(OC)ccc2OC)n1 100%
COCCNc1nc(N)c([N+](=O)[O-])c(Nc2ccc(F)cc2)n1 101%
Cc1ccc2c(Cl)cc(Cl)c(OCC(=O)O)c2n1 109%
O=C(Nc1cccc(Cl)c1)ON=C1c2ccccc2-c2ccccc21 99.1%
Nc1cc(C(=O)O)c(N)c2c1C(=O)c1ccccc1C2=O 102%
CS(=O)(=O)Oc1ccc(Br)c2cccnc12 96.4%
C[n+]1cccc2cccc([O-])c21 98.8%
O=C(O)c1ccc(C=NNC(=O)c2cccc3ccccc23)cc1 107%
COc1ccccc1Nc1nc(NCCCN(C)C)nc(N)c1[N+](=O)[O-] 102%
Cc1ccc(Nc2cc(=O)[nH]c(=O)[nH]2)cc1Cl 102%
Cc1cn2c(N)c(C=C3C=C(Cl)C(=O)C(Cl)=C3)c(=O)nc2s1 101%
COc1cccc(N/C(C)=C/C(=O)c2ccc(Br)cc2)c1 101%
COc1cccc(N/C=C/C(=O)c2ccc(C)cc2)c1 99.8%
O=C(Nc1nc(-c2ccccn2)cs1)c1ccccc1-n1cnnn1 100%
CC(=O)C(CC(=O)N1CCCC1)C(=O)Nc1ccc(Cl)cc1 (configuration not stated) 100%
CCC(C)Nc1nc(N)c([N+](=O)[O-])c(Nc2ccccc2OC)n1 (configuration not stated) 104%
CCC(=O)Nn1cnc2c(c1=O)C1(CCCCC1)Cc1ccccc1-2 102%
Cc1cccc(N/C=C/C(=O)c2ccc(Cl)cc2)c1 95.4%
CCCC(=O)Nn1cnc2c(c1=O)C1(CCCC1)Cc1ccccc1-2 101%

Source: PubChem BioAssay AID504334 (NMMLSC, 2011)
